HT1080-NT tox – kills 2HG-producing HT-1080-NT fibrosarcoma cells. HT-1080-NT fibrosarcoma viability, CellTiter-Glo ATP luminescence, 48 h. Potency, µM (doses to about 46.1 µM), without a hit: at the highest dose activity, negative = less viability, hits mostly cytotoxic. actives 1.6% (n = 360,000). AID 686970;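 also: NT is the 2HG producing partner of a matched IDH1 knockdown line; 0% = DMSO-treated cells and -100% = media-only wells without cells; nearly all actives have a fitted effect of over 55% in size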
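Viability by CellTiter-Glo luminescence after 48 h compound exposure at 37C of HT-1080-NT cells (750/well, RPMI, 5% FBS). % activity scaled between DMSO wells and medium-only wells, then curve-fitted and categorized by curve class.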
KB-V1 cytotox – KB-V1 MDR subline cytotoxicity. KB-V1 MDR cells viability, CellTiter-Glo, 72 h. Potency, µM (highest dose often 46.1 µM), actives largely listed as cytotoxic. actives 3.4% (n = 400,000); also: nearly all actives have a fitted effect of over 60% in size
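Luminescent ATP read-out (CellTiter-Glo, 10 min) measures survival of drug-selected KB-V1 MDR cells after 72 h, 37 degrees C compound exposure. Medium: phenol-red-free DMEM, 10% FBS. Values from fitted concentration-response curves.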
TDP1 cell noCPT – qHTS for Inhibitors of human tyrosyl-DNA phosphodiesterase 1 (TDP1): qHTS in cells in absence of CPT; AID 686978, 2013; actives 15% (n = 420,000); DT40 Tdp1-/- hTDP1 cells, no CPT, ATP luminescence, 48 h; Potency, µM (series often up to 46.2 µM), for inactives: at the highest dose activity change, negative = growth inhibition, usual class: inhibitors; also: nearly all actives have a fitted effect of over 55% in size
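Readout: luminescence from CellTiter-Glo after 30 min in the dark at RT. Cells: DT40 Tdp1-/- with stable hTDP1, 400/well. Exposure: compounds alone, ≥48 hr, 37 °C.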
HT1080 IDH1KD tx – kills HT-1080 cells with IDH1 knockdown; HT-1080 IDH1 knockdown viability, ATP luminescence, 48 h; Potency, µM (doses to about 46.1 µM), inactives show at the top dose activity, negative = toxicity, hits mostly cytotoxic; actives 2% (n = 360,000); AID 686971;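 also: 0% = DMSO wells and -100% = cell-free medium wells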
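Luminescent ATP read-out (CellTiter-Glo, 10 min at room temperature) after 48 h compound exposure at 37 °C gave viability of IDH1-knockdown HT-1080 cells. Activity was normalised to DMSO and cell-free wells, then fitted as concentration-response curves.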
DT40 TDP1 CPT – growth inhibition of DT40 Tdp1-/-;hTDP1 cells with camptothecin (screen for TDP1 inhibitors). chicken DT40 Tdp1-/-;hTDP1 cells + 20 nM CPT, ATP luminescence, 48 h. actives 12% (n = 420,000). Potency, µM (series often up to 46.2 µM), inactives show at the highest dose activity change, negative = growth inhibition, actives largely listed as inhibitors; also: nearly all actives have a fitted effect of over 55% in size
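Cell growth measured by CellTiter-Glo luminescence after a minimum 48 h, 37 C compound exposure with 20 nM CPT in Tdp1-knockout DT40 cells stably expressing hTDP1, seeded 400/well; qHTS titration format.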
KB-3-1 cytotox – kills parental KB-3-1 adenocarcinoma cells; KB-3-1 viability, CellTiter-Glo ATP luminescence, 72 h; actives 1.4% (n = 400,000); Potency, µM (titrated, usually from 46.1 µM), usual class: cytotoxic; also: nearly all actives have a fitted effect of over 60% in size
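Using CellTiter-Glo luminescence, growth of non-resistant KB-3-1 adenocarcinoma cells is assessed 72 h after pin-tool compound addition at 37 °C. Normalized responses across the concentration series yield fitted curves.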
* = called active by the depositor; i = inactive; ? = inconclusive; nt = no result shown; [ ] = dose if it differs, or a comment. In the library only some 19% were active in any assay of this set; here they are far more common. Calls follow the shape of the dose curve; as a rule, active = well fitted curve in the direction sought with a large enough effect; inconclusive = small, poorly fitted or top-dose-only effect, or another doubt; inactive = no such curve, though single readings can be large; an effect the other way counts as inactive or inconclusive. Unless noted, % is scaled to controls: 0 for no effect and ±100 for the full control effect; potency is read from the fitted curve at half-maximal effect.

SMILES	HT1080-NT tox	KB-V1 cytotox	TDP1 cell noCPT	HT1080 IDH1KD tx	DT40 TDP1 CPT	KB-3-1 cytotox
COc1ccc(-c2nc(CN3CCC(C(=O)NC4CCCC4)CC3)c(C)o2)cc1OC	8%	i	0%	8%	-5%	i
CCOC(=O)c1c(OCC)[nH]c2c1cc(O)c1ccccc12	?	?	18µM*	?	16µM*	i
COC(=O)N/N=C/c1cn(CCCOc2ccccc2)c2ccccc12	-21%	23µM*	?	?	26µM*	?
CC(CCc1ccccc1)NC(=O)CSc1n[nH]c(-c2ccc(F)cc2)n1 (configuration not stated)	nt	nt	23µM*	nt	?	nt
COc1cc(NC(=S)NC(=O)c2ccccc2F)ccc1NC(=O)c1ccco1	-3%	i	-22%	-8%	-21%	i
O=C(N/N=C/c1ccncc1)c1ccc(NS(=O)(=O)c2cccs2)cc1	13%	i	4%	15%	-8%	i
CC1=C(C(=O)N(C)C)CC(CC(=O)NC2CCCC2)C(=O)N1CCC1=CCCCC1 (configuration not stated)	2%	i	-25%	10%	-2%	i
O=c1[nH]c(=S)[nH]c2scc(-c3ccc(Br)cc3)c12	-10%	i	8%	-8%	7%	i
Nc1ccc2c(c1)N=[N+]([O-])c1cc(N)ccc1C2	15%	?	-3%	1%	10%	i
CCN(CC(=O)Nc1ccc(NC(C)=O)cc1)C(=O)COc1ccc(C(=O)c2ccccc2)cc1	0%	?	-21%	-15%	3%	i
CC(C)(C)NC(=O)NC(=O)CN1C(=O)NC(c2ccccc2)(c2ccccc2)C1=O	-15%	i	26µM*	-11%	?	i
OC1CCCC1NCc1ccnc2cc(Cl)ccc12 (configuration not stated)	18%	?	16µM*	0%	?	i
Cc1c(C(=O)NCc2ccc(OC(C)C)cc2)sc2ncnc(N(C)C3CCCCC3)c12	nt	i	?	nt	?	i
C[C@H](O)[C@@H]1CN2CCc3c([nH]c4ccccc34)[C@@H]2C[C@@H]1N(C)C(=O)Nc1cccc2ccccc12	-27%	i	?	-22%	?	i
CCOC(=O)N1CCN(C(=O)CSCC(=O)Nc2nc(-c3ccc(C)cc3)cs2)CC1	8%	?	12µM*	-3%	16µM*	i
CCCn1c(=N)c(S(=O)(=O)c2ccc(F)cc2)cc2c(=O)n3ccccc3nc21	1%	i	-28%	-3%	-13%	i
CC(=O)Nc1ccc(S(=O)(=O)N2CCN(C(=O)c3ncoc3-c3ccccc3)CC2)cc1	1%	i	12µM*	-2%	?	i
O=C(N/N=C/C(Br)=C\c1ccccc1)c1ccco1	-14%	?	9.2µM*	-6%	6.5µM*	i
CCOC(=O)[C@]12CCCC=C1N(Cc1ccc(Cl)cc1Cl)C(=O)[C@H](CC(=O)NCCc1ccccc1OC)C2	?	?	23µM*	?	?	?
O=C(C1CC1)N(CCN(Cc1ccccc1)C(=O)C1CC1)Cc1ccccc1	-1%	i	13µM*	-5%	16µM*	i
CC(=O)Oc1ccc2c(=O)c(-c3nc4ccccc4s3)coc2c1	0%	i	-16%	-17%	0%	i
Cc1nn(C)cc1CN1CCCC(C(=O)c2ccc(-c3ccccc3)c(F)c2)C1 (configuration not stated)	?	?	18µM*	?	18µM*	i
COc1ccc(NC(=O)c2ccccc2)cc1	-8%	i	?	-9%	?	i
Cc1cccc(OCCCCn2c(C3CC(=O)N(c4ccc(C)cc4C)C3)nc3ccccc32)c1 (configuration not stated)	nt	?	?	nt	?	i
Cc1oc(-c2ccc(C(=O)NCc3ccc(N(C)C)cc3)cc2)nc1COc1ccccc1	nt	i	-26%	nt	3%	i
SMILES	HT1080-NT tox	KB-V1 cytotox	TDP1 cell noCPT	HT1080 IDH1KD tx	DT40 TDP1 CPT	KB-3-1 cytotox
CC1(C(=O)NS(=O)(=O)c2ccc(Br)cc2)CCN1C(=O)c1cccc(F)c1 (configuration not stated)	25%	i	-1%	0%	4%	i
COC(=O)c1sccc1S(=O)(=O)N1CCC(n2c(CC3CCCC3)nc3cccnc32)CC1	nt	nt	-15%	nt	2%	nt
COc1ccccc1N1CCN(c2nc3c(S(=O)(=O)c4ccccc4)nnn3c3ccc(Cl)cc23)CC1	nt	i	-23%	nt	6%	i
CSc1cc2c(s1)c1cnn(Cc3cccc(N)c3)c(=O)c1n2C	nt	i	nt	nt	nt	i
Cc1ccc(-c2ccc(CCC(=O)O)n2-c2ccc(C(=O)O)cc2)cc1	14%	i	-21%	12%	7%	i
COc1ccc(OC)c(NC(=O)c2c(NC(=O)CCC(=O)O)sc3c2CCCCC3)c1	2%	i	?	-4%	?	i
CC(=O)c1ccc(Nc2cc(C)nc3c(C)cccc23)cc1	5.2µM*	2.9µM*	1.3µM*	3.7µM*	1.3µM*	i
CCOc1ccc(/C=C/C(O)=C2/C(=O)N(C)C3(C)CC2c2ccccc2O3)cc1OC (configuration not stated)	?	?	8.2µM*	3.7µM*	5.8µM*	23µM*
COc1cc(C(=O)Nc2ccc(C(=O)c3ccncc3)cc2)cc(OC)c1OC	?	i	23µM*	?	15µM*	i
Cc1c(C(=O)Nc2ccccc2)csc1-c1ccccc1	-24%	i	?	-12%	-19%	i
Cc1cccc(C(=O)Nc2nsc(N)n2)c1	9%	i	-1%	0%	-19%	i
Cc1cc(COc2ccccc2OCc2cc(C)no2)on1	-3%	12µM*	-1%	5%	-25%	i
CN(C(=O)CSc1nc(N)c2c3c(sc2n1)CSC(C)(C)C3)c1ccccc1	-26%	i	16µM*	-27%	16µM*	i
CCN1CCN(c2nn3c(=O)c4ccccc4nc3c3ccccc23)CC1	?	?	16µM*	?	?	?
COc1cccc(NC(=O)C2(C)CCN2Cc2ccc(OC)c3ccccc23)c1 (configuration not stated)	?	?	-75%	?	?	?
